Source: PubChem
Compounds with a hit are over-represented: about 1.1% of the library has one in this group of screens.
TNF death inh: inhibitors of TNF-alpha triggered necroptosis, primary screen, cell-based, Jurkat FADD-/-, single concentration; 220,000 tested, 0.068% active; activation (protection from cell death), % at 10 µM; Jurkat FADD-/- TNF necroptosis rescue, ATP luminescence, 24 h; 0 = TNF only, 100 = no-TNF cells;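 active = activation, meaning protection from cell death, of at least 50% relative to plate controls; inactive = activation below 50%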;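 note: necroptosis triggered by 40 ng/mL TNF-alpha added together with compound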
HIF act: HIF pathway transcriptional activators, primary screen, cell-based, U2OS HRE-luciferase, luminescence | U2OS HRE-luciferase reporter; normalized: DMSO 0%, desferrioxamine 100% | 300,000 tested, 0.32% active | activation, % at 7.5 µM (by protocol) | AID 1910, 2009;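 active = mean activation of at least 10% of the iron chelator positive control signal, with at least half of replicates also reaching 10%; inconclusive = mean and replicate majority disagree about reaching 10%; inactive = mean and most replicates under 10%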
Calb FLC: C. albicans growth inhibition with fluconazole, primary screen, CaCi-2 strain, Alamar Blue fluorescence. C. albicans CaCi-2 (fluconazole-resistant clinical isolate) + fluconazole, 48 h. growth inhibition, % (concentration not given with the values). 300,000 tested, 0.57% active;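 active = growth inhibition above about 58% in most replicates, limit read from the data, passing the limit was not always enough; inconclusive = exactly half the replicates above a set limit; inactive = most replicates below a set limit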;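 note: all wells also contain fluconazole at 8 µg/ml as a sub-toxic cotreatment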
L929 necroptosis: inhibitors of zVAD-triggered necroptosis, primary screen, L929 cells; L929 zVAD necroptosis rescue, ATP luminescence, 24 h; with zVAD 60 µM; viability rescue, % at 10 µM; 220,000 tested, 0.38% active;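 active = activation, scaled between plate controls, above about 75%, limit read from the data; inactive = activation under that limit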
Numbers stand for hits; i = inactive; ? = inconclusive; nt = not tested or not shown.

SMILES	TNF death inh	HIF act	Calb FLC	L929 necroptosis
COc1ccc(/C=N/NC(=S)Nc2cc(S(=O)(=O)N3CCOCC3)ccc2N2CCOCC2)cc1O	i	35	i	i
COc1ccc(C(=O)N/C(=C\c2cn(C)c3ccccc23)C(=O)N2CCN(C)CC2)cc1OC	nt	i	i	nt
COc1ccccc1/C=N/NC(=O)c1c(-c2ccccc2)noc1C	nt	i	i	nt
O=C(N/N=C/c1cc(Br)c(O)c(Br)c1)c1cc2c(ccc3ccccc32)o1	nt	nt	109.0	nt
COC(=O)CN1C(=O)[C@H]2[C@@H](c3ccc(C)o3)N3C(=O)CN(Cc4ccccc4)C(=O)[C@@]3(C)[C@H]2C1=O	nt	i	i	nt
CCn1nc(C(=O)OCC(=O)NC(C)C)c2ccccc2c1=O	i	38	i	i
COc1cc(C(Nc2ccccn2)c2ccc3ccc(C)nc3c2O)cc(OC)c1O (centres undefined)	i	i	112.7	i
COc1ccccc1NC(c1cccnc1)c1ccc2cccnc2c1O (centres undefined)	i	11.5	81.6	i
COc1ccccc1-n1cnnc1SCC(=O)Nc1cc(C(C)(C)C)nn1-c1ccccc1	i	i	i	105
CCC(C)n1cnc2c(c1=O)c1nc3ccccc3nc1n2-c1ccc2c(c1)OCCO2 (centres undefined)	i	i	i	i
COc1ccc(N2CCN(C(=O)C3(S(=O)(=O)c4ccc(C)cc4)CC3)CC2)cc1	nt	i	i	nt
Cc1cccc(CN2CCC(CNC(=O)Cn3ncc4c([nH]c5ccccc54)c3=O)CC2)c1	nt	i	i	nt
Cc1cccc(-c2nc(CNC(=O)c3ccco3)cs2)c1	nt	i	i	nt
CCOC(=O)Cc1csc(NC(=O)CSc2nnc(-c3ccc(NS(=O)(=O)CC)cc3)o2)n1	i	i	85	i
Cc1ccc(OCCNC(=O)CNC(=O)c2ccc3c(c2)OCO3)cc1	nt	i	i	nt
CC(C)[C@@H](NC(=O)C1CCN(C(=O)[C@@H]2CCCN2C(=O)OC(C)(C)C)CC1)C(=O)NCc1ccc(F)cc1	nt	i	i	nt
O=C(NNC1=C(C(=O)C(F)(F)F)CCC1)c1ccc(Cl)cc1	i	i	109	i
CCOC(=O)c1ccc(-c2ccc(C3Nc4ccccc4C(=O)N3O)o2)cc1 (centres undefined)	i	i	90.7	i
O=c1c2cc(Br)ccc2nc(-c2ccc(Cl)cc2)n1O	nt	i	i	nt
COc1cc(/C=C2/C(=O)NN(c3ccccc3)C2=O)cc(Br)c1O	nt	i	i	nt
Cc1ccc(C(=O)Nc2cccc([N+](=O)[O-])c2)cc1S(=O)(=O)Nc1ccc(NC(=O)c2ccccc2)cc1	i	140	i	i
Cc1cccc(/C=N/NC(=O)c2c(-c3ccccc3)noc2C)c1O	nt	16.1	i	nt
CC(C)CNC(=O)C(=O)NCC1OCCCN1S(=O)(=O)c1ccc2c(c1)OCCO2 (centres undefined)	nt	i	i	nt
Cc1ccc(S(=O)(=O)c2ncccc2[N+](=O)[O-])cc1	nt	i	108.5	nt
O=C(NCCc1cccc(Cl)c1)c1cc2ccccc2oc1=O	nt	i	i	nt
SMILES	TNF death inh	HIF act	Calb FLC	L929 necroptosis
O=c1c2ccccc2nc(-c2ccccc2Cl)n1O	i	i	i	i
O=C(N/N=C\c1c(O)ccc2ccccc12)c1ccc(O)cc1	nt	34.0	i	nt
C/C(=N\NC(=O)c1nn(C)c(C)c1Br)c1ccc(NC(=O)C2CCCC2)cc1	nt	nt	112.1	nt
COc1cc(C(=S)N2CCN(c3ccccc3Cl)CC2)cc(O)c1O	i	i	91.4	i
COc1ccc(C(=O)N/C(=C/c2ccco2)C(=O)N2CCCCCC2)cc1	nt	i	i	nt
C(=N\Nc1nc2ccccc2[nH]1)/c1cccc2nccnc12	i	47.0	i	i
COc1ccc2nc(C)cc(SCC(=O)N/N=C/c3ccc(O)cc3O)c2c1	i	21.8	i	i
NCCCC[C@H](NC(=O)C1CCNCC1)c1nnc(CN)o1	i	i	i	i
O=C(Nc1nc(NC(=O)c2ccco2)n(-c2ccccc2)n1)c1ccccc1	i	12.0	i	i
CCCc1cc(C(=O)Nc2sc(C)c(CC)c2C#N)no1	i	i	i	i
CN(C(=O)c1ccc(S(=O)(=O)N(C)C)cc1)c1ccc2ccccc2c1	nt	i	i	nt
Cc1ccc(C)c(N2CCN(CCN3CCCCC3)CC2)c1	nt	i	i	nt
N#Cc1ccc(-c2nc3ccccc3c(=O)n2O)cc1	nt	i	i	nt
COc1cc(/C=C2/C(=O)NN(c3ccc(Cl)cc3)C2=O)cc(OC)c1O	nt	i	90.2	nt
C=CCN(CC=C)CCCOc1ccc(C)cc1OC	i	i	i	i
COc1ccccc1NC(=O)c1nc(S(=O)(=O)Cc2ccccc2)ncc1Cl	nt	634	i	nt
CCCCOC(=O)c1ccc(NC(=O)C(=O)NCc2cccnc2)cc1	i	25	i	i
COC(=O)C(Cc1ccc(O)cc1)NC(=O)c1ccc2c(c1)OCCO2 (centres undefined)	nt	i	i	nt
Nc1nonc1N/N=C/c1c(O)ccc2ccccc12	i	i	?	i
